Our source for the composite z-score, z-score and composite Z-score values is PubChem BioAssay.

Calls of active or inactive are those of the source.

Experiment [1] has as its system Human papillomavirus type 1a protein E7 (residues 44-93). As to the kind of experiment: HPV1a E7 fragment binders on microarrays, primary screen, biochemical, small-molecule microarray, residues 44-93, 635 nm fluorescence (AID 1108).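 Further: E7 fragment applied at 1 µg/mL in TBST for 1 h at 4 C; score combines spot fluorescence with its signal to noise ratio.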 The conditions noted are these: small-molecule microarray binding, fluorescence 635 nm; higher = more signal.
Experiment [2] is described as follows: modulators of HCV replicon luciferase signal, primary screen, HCV replication inhibitor project, Huh7 cells, luciferase reporter (AID 1109).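 Further: huh7 hepatoma cells harbouring a luciferase neomycin HCV replicon reporter; luciferase luminescence as measure of HCV replicon replication; test concentration not given here.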 The conditions noted are these: 48 h, higher = more signal.
Experiment [3] deals with Left-right determination factor 2 (Homo sapiens) (UniProt O00292). As to the kind of experiment: LEFTY2 binders on small-molecule microarrays, primary screen, biochemical, small-molecule microarray, 635 nm fluorescence scan (AID 1110). The following applies: LEFTY2 binding, higher = more signal.
In experiment [4] the target is Calmodulin-1 (Homo sapiens) (UniProt P0DP23). The experiment can be described thus: CALM1 binders on microarrays, EGTA buffer, profiling panel, biochemical, small-molecule microarray, Cy5-labelled CALM1 (AID 1111).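 Further: labelled calmodulin applied in Tris saline Tween buffer holding calcium plus EGTA and DTT.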 The conditions noted are these: Cy5-CALM1 binding fluorescence, higher = more signal.
The target is the same in experiment [5]. The experiment can be described thus: calcium-bound CALM1 binders on microarrays, profiling panel, artefact control for SMM control-protein annotation, biochemical, small-molecule microarray, Cy5-labelled CALM1, plus calcium (AID 1112).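 Further: score merges spot fluorescence with signal to noise from triplicate slides.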 The conditions noted are these: Cy5-CALM1 binding fluorescence, higher = more signal.
Experiment [6] is described as follows: small-molecule microarray binders of probe aWnt5a, primary screen, biochemical, biotinylated probe, 635/667 nm fluorescence (AID 1113).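 Further: score merges 667 nm fluorescence intensity with signal-to-noise per printed feature.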 The following applies: higher = more signal.
Experiment [7] in a line: small-molecule microarray binders of probe aShh, primary screen, biochemical, biotinylated probe, 635/667 nm fluorescence (AID 1114).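 Further: probe is biotin-labelled aShh protein from a stem cell growth factor screen; measures binding of labelled protein to compounds printed on the slide; score merges feature fluorescence at 667 nm with signal-to-noise.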 The conditions noted are these: higher = more signal.
The nature of experiment [8]: small-molecule microarray binders of probe aNog, primary screen, biochemical, biotinylated probe, 635/667 nm fluorescence (AID 1115).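 Further: probe is biotinylated aNog protein used at 0.15 µg/mL for 1 h at 4 C; z-score combines 667 nm fluorescence of each spot with its signal to noise.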 The following applies: higher = more signal.
Experiment [9] addresses Torsin-1A-interacting protein 1 (Homo sapiens) (UniProt Q5JTV8). As to the kind of experiment: LAP1 binders from COS7 cell lysate, primary screen, small-molecule microarray, 635/667 nm fluorescence (AID 1116). The following applies: COS7-hLAP1 lysate binding, 635 nm fluorescence, higher = more signal.
Experiment [10] concerns the target Alpha-bungarotoxin (Bungarus multicinctus) (UniProt P60615). As to the kind of experiment: alpha-bungarotoxin binders on microarray, profiling panel, artefact control for SMM control protein annotation, biochemical, small-molecule microarray, Alexa647 label, 635/667 nm fluorescence (AID 1117). The conditions noted are these: alpha-BTX-A647 binding fluorescence, higher = more signal.

The next experiment concerns the target Albumin (Bos taurus) (UniProt P02769). The experiment can be described thus: bovine serum albumin binders on microarray, profiling panel, artefact control for SMM control protein annotation, biochemical, small-molecule microarray, Alexa647 label, 635/667 nm fluorescence (AID 1118).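 Further: score merges 667 nm emission intensity and signal-to-noise per printed compound spot.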 The following applies: BSA-A647 binding, fluorescence 635 nm, higher = more signal.

Experiment [11] is described as follows: small-molecule microarray binders of probe aXIP, primary screen, biochemical, NeuroSMM set, 635/667 nm fluorescence (AID 1119).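 Further: probe is the protein aXip251-270 applied at 1 µg/mL to compound-printed slides; binding of probe to printed compounds measured as 667 nm fluorescence plus signal to noise.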 The following applies: higher = more signal, called active from +8 up or from −8 down.
The nature of experiment [12]: small-molecule binders of probe aNOTCH3, primary screen, biochemical, small-molecule microarray, 635/667 nm fluorescence (AID 1120).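 Further: probe is a biotin-tagged antibody raised against NOTCH3 rather than NOTCH3 protein; score merges spot fluorescence near 667 nm with spot signal to noise.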 The conditions noted are these: higher = more signal.
A short description of experiment [13]: small-molecule binders of probe aNOTCH2, primary screen, biochemical, small-molecule microarray, 635/667 nm fluorescence (AID 1121).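 Further: score merges feature fluorescence read at 667 nm with its signal to noise.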 The conditions noted are these: higher = more signal.
Experiment [14] has as its target Carbonic anhydrase 2 (Homo sapiens) (UniProt P00918). As to the kind of experiment: CAII small-molecule binders, profiling panel, biochemical, small-molecule microarray, Alexa647-labelled CAII (AID 1122). The following applies: CAII-A647 binding fluorescence, higher = more signal.
Experiment [15] in a line: COS7 lysate on small-molecule microarray, probe aHis, 635 nm (AID 1123).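 Further: z-score combines 667nm fluorescence intensity with signal-to-noise per printed compound spot.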 The conditions noted are these: COS7 cell lysate, fluorescence, higher = more signal.
Experiment [16] in a line: compound binding in COS7 lysate, probe aLAP1, primary screen, cell lysate, small-molecule microarray (AID 1124).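 Further: lysate comes from COS7 cells expressing LAP1 and is applied at 0.3 µg/mL; score merges spot fluorescence near 667 nm with signal-to-noise over triplicate slides.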 The conditions noted are these: probe aLAP1, fluorescence, higher = more signal.
Another experiment deals with Sam68 (KHDRBS1). As to the kind of experiment: Sam68 small-molecule binders, primary screen, biochemical, small-molecule microarray, 635 nm fluorescence (AID 1125).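 Further: score merges 667 nm channel intensity with signal to noise over triplicate slides.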 The conditions noted are these: small-molecule microarray binding, higher = more signal.
The test system of experiment [17] is Chordin-like protein 2 (CHRDL2). The experiment can be described thus: CHRDL2 small-molecule binders, primary screen, biochemical, small-molecule microarray, 635 nm fluorescence (AID 1126).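 Further: printed compound slides probed with Chrdl2 protein at 4 µg/mL for 1 h at 4 C; score merges 667 nm emission intensity with signal to noise over three replicate slides.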 The following applies: small-molecule microarray binding, fluorescence 635 nm; higher = more signal.
In experiment [18] the target is Concanavalin-A (Canavalia ensiformis) (UniProt P02866). As to the kind of experiment: ConA small-molecule binders, primary screen, artefact control for SMM control protein annotation, biochemical, small-molecule microarray, Alexa647 label, 635 nm (AID 1127).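 Further: z combines 667 nm emission intensity with signal-to-noise across three replicate slides.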 The conditions noted are these: ConA-A647 binding fluorescence, higher = more signal.
Concanavalin-A (Canavalia ensiformis), sequence (P02866 whole entry, looked up): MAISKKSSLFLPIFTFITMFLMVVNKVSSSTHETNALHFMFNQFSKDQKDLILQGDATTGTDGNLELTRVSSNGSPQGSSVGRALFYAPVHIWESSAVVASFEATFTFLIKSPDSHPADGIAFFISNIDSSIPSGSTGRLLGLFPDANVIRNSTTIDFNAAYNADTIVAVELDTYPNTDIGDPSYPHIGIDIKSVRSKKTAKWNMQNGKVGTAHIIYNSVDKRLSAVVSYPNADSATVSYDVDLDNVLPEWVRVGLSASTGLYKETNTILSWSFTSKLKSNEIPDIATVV

Left-right determination factor 2 (Homo sapiens), sequence (O00292 whole entry, looked up): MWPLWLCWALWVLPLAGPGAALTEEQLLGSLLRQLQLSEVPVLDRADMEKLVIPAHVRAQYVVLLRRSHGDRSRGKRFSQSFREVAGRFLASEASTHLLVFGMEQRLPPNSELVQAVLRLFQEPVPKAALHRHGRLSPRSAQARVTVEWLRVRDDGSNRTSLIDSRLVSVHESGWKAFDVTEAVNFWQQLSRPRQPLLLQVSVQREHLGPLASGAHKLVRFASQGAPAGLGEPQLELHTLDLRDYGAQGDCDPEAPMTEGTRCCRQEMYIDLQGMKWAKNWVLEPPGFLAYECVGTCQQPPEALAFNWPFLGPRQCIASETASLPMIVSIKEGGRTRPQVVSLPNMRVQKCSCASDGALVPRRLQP
Torsin-1A-interacting protein 1 (Homo sapiens), sequence (Q5JTV8 whole entry, looked up): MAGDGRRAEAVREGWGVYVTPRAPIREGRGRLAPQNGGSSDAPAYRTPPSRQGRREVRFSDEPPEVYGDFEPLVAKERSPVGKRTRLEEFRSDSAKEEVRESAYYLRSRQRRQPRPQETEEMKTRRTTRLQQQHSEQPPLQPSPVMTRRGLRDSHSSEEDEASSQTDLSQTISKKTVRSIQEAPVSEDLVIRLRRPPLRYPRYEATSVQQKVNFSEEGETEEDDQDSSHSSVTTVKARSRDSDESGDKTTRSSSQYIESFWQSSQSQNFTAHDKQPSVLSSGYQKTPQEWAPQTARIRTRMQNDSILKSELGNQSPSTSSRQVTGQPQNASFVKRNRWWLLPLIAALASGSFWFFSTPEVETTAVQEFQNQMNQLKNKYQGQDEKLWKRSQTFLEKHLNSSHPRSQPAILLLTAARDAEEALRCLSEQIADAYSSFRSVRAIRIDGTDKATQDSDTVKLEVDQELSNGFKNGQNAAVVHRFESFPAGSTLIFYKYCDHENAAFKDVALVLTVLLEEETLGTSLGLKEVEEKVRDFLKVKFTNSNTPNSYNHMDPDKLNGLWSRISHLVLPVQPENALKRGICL
Albumin (Bos taurus), sequence (P02769 whole entry, looked up): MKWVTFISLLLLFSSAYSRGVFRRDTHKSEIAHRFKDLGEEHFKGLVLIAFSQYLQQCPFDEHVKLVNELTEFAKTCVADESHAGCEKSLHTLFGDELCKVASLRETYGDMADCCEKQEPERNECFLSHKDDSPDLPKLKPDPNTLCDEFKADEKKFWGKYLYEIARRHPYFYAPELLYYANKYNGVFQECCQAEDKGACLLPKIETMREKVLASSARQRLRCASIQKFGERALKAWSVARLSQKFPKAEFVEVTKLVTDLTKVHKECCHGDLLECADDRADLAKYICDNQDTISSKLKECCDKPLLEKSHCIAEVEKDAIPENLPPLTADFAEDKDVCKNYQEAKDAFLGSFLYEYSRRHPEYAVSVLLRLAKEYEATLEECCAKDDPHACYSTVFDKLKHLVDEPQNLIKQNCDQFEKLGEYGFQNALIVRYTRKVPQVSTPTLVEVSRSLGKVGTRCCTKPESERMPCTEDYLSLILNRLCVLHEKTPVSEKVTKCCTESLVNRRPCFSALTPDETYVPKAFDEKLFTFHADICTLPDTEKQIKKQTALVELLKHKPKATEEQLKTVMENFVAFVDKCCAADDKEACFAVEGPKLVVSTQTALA
Alpha-bungarotoxin (Bungarus multicinctus), sequence (P60615 whole entry, looked up): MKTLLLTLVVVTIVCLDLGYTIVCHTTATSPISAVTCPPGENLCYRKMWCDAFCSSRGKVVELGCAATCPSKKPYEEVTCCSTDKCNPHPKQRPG

With `C=C(C)[C@@H]1CC=C(C(O)C2C=CC3C(=O)N(C4CCCCC4)C(=O)C3N2Nc2ccc(OC)cc2)CC1` (stereo not given in full), the composite z-score in experiment [1] was 1.39; in [3] it was 0.3; in experiment [4], 1.5; in [5], 0.417; in [6], -0.0738; in [7] it was -0.1. Moreover, the composite z-score was -0.368 in [8]; 0.477 in experiment [9]; 1.3 in experiment [10]; 0.902 with Albumin (Bos taurus); 0.323 in experiment [12]; -0.141 in experiment [13]. Moreover, the composite z-score in experiment [14] worked out at 0.59; in experiment [15], 2.54; in [16] it was 0.273; in the experiment with Sam68 (KHDRBS1), 1.29; in experiment [17], 0.0811; in [18] it was 1.09. In experiment [2], this molecule registered a z-score of -1.19. The composite Z-score in [11] was 0.494 (inactive).

`[N-]=[N+]=NCc1ccccc1C[C@]1(C(=O)NCCN2CCOCC2)COC(c2ccc(OCCCO)cc2)=N1`: the composite z-score was 1.44 in [1]; -0.389 in [3]; 0.74 in experiment [4]; -0.096 in [5]; 0.0479 in [6]; -0.0119 in experiment [7]. Moreover, the composite z-score was -0.509 in experiment [8]; 0.555 in experiment [9]; -0.0034 in experiment [10]; 0.854 in the experiment with Albumin (Bos taurus); 0.116 in [12]; -0.106 in experiment [13]. The composite z-score in experiment [14] is 0.353; in experiment [15], 2.31; in [16], 1.47; in the experiment on Sam68 (KHDRBS1), 1.29; in [17], -0.519; in experiment [18], 0.0927. Besides, the z-score in experiment [2] was -1.79. The composite Z-score in experiment [11] is 0.689 (inactive).

Take `CCOC(=O)C1=CCC(c2cccc(Cl)c2)O1` (stereo not given): the composite z-score in experiment [1] was 0.377; in experiment [3] it was 0.005; in [4], -0.314; in experiment [5] it was -0.571; in experiment [6], -0.0492; in experiment [7], 0.0796. Besides, the composite z-score in experiment [8] is 0.59; in experiment [9] it was 0.291; in experiment [10], -0.383; with Albumin (Bos taurus), 0.581; in [12], 0.0357; in [13], -0.0651. In addition, the composite z-score in experiment [14] was 0.181; in experiment [15], 0.389; in [16], -0.064; in the experiment with Sam68 (KHDRBS1), 0.609; in experiment [17] it was -0.384; in experiment [18], 0.16. The molecule also gave a z-score in [2] of -1.74. In addition, the composite Z-score in [11] is -0.214 (inactive).

As for `COCCCNC(=O)[C@]1(Cc2ccccc2)N=C(c2ccc(OCCCO)cc2)O[C@@H]1c1ccccc1N=[N+]=[N-]`, the composite z-score in experiment [1] is 1.24; in [3], -0.314; in [4], 1.61; in [5], 0.24; in [6] it was 0.008; in [7], -0.0866. The composite z-score in [8] was 0.433; in experiment [9] it was 0.997; in experiment [10], 0.974; with Albumin (Bos taurus), 0.855; in experiment [12] it was 0.0999; in [13], -0.106. Also, the composite z-score in experiment [14] was 0.502; in [15] it was 0.0137; in [16] it was 0.287; with Sam68 (KHDRBS1) it was 1.29; in [17], -0.26; in [18] it was 1.1. Moreover, the z-score in experiment [2] was -3.4. Further, in experiment [11], the composite Z-score was 0.454 (inactive).

As to `COC(=O)[C@H]1N=C(c2ccc(OCCCO)cc2)O[C@H]1c1ccccc1CN=[N+]=[N-]`, the composite z-score in experiment [1] was 1.05; in experiment [3], -1.16; in experiment [4], 0.452; in [5] it was 0.516; in experiment [6], 0.0495; in [7] it was 0.105. Also, the composite z-score in [8] is 1.64; in experiment [9] it was 0.431; in experiment [10], 0.534; in the experiment with Albumin (Bos taurus), 0.394; in experiment [12], 0.23; in [13], -0.0174. The composite z-score in experiment [14] was 0.41; in experiment [15], 1.78; in experiment [16] it was 0.427; with Sam68 (KHDRBS1), 0.0826; in experiment [17], -0.935; in experiment [18], 0.8. The z-score in experiment [2] was -2.03. Also, the composite Z-score in [11] was -0.391 (inactive).

On to `CCCCCCC#C[Si](O[C@H](c1ccccc1)c1cn(Cc2cccc(Cl)c2)nn1)(C(C)C)C(C)C`, for which the composite z-score in experiment [1] was 0.564; in experiment [3], 0.198; in experiment [4], -0.0008; in [5] it was -0.159; in experiment [6], -0.124; in experiment [7], -0.0035. Further, the composite z-score in experiment [8] is -0.118; in experiment [9] it was 0.343; in [10], -0.0766; with Albumin (Bos taurus), 0.31; in [12], -0.0647; in experiment [13], -0.104. Moreover, the composite z-score in [14] was 0.205; in [15] it was 0.186; in [16], -0.124; in the experiment on Sam68 (KHDRBS1), 0.581; in experiment [17], 0.141; in experiment [18] it was 0.57. In [2], this molecule had a z-score of -0.775. For the same molecule, in [11], the composite Z-score was 0.242 (inactive).
